Assay results as given in PubChem BioAssay (NCATS).
Records with an inconclusive call do not appear. Active and inactive are the calls of the source. Unless noted, calls come from the whole dose curve; as a rule, active = well fitted curve in the direction sought with a large enough effect; inconclusive = small, poorly fitted or top-dose-only effect, or another doubt; inactive = no such curve, though single readings can be large; an effect the other way counts as inactive or inconclusive.

Assays:
[1] = molecular target: Cytochrome P450 3A4 (Homo sapiens) (UniProt P08684); assay: qHTS Assay for Inhibitors and Substrates of Cytochrome P450 3A4 (AID 884); note: % is set by controls: 0 for no effect and ±100 for the full control effect; nearly all actives have a fitted effect of over 50% in size
Method in brief: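 Luminescent readout of luciferin produced by CYP3A4 (20 nM) dealkylation of Luciferin-PPXE, 25 uM (its KM). NADPH-driven reaction ran 60 min at RT after 10 min compound preincubation; data scaled to 57 uM ketoconazole as 100% inhibition.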

[2] = qHTS Assay for Lipid Storage Modulators (AID 1519; calls by dose curve; for activity change, negative = inhibition: % is set by controls: 0 for no effect and ±100 for the full control effect); details: Drosophila S3 cells, BODIPY lipid droplet/cell ratio, laser cytometry, cells loaded with oleic acid; for activity change, negative = inhibition: at 57.5 µM (top of the series)
Method in brief: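 Cells seeded at 5,000 per well were treated with compounds over a concentration series and loaded with oleic acid (400 uM, as added). Lipid droplet fluorescence (488 nm excitation, 500-530 nm channel) was read by laser-scanning cytometry and normalized to 20 uM Triacsin C.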

[3] = molecular target: Ubiquitin carboxyl-terminal hydrolase 1 (Homo sapiens) (UniProt O94782); assay: Inhibitors of USP1/UAF1: Pilot qHTS (AID 504865);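 note: rhodamine fluorescence freed from ubiquitin-rhodamine substrate followed over time; top concentration of the series differs between compounds; % is set by controls: 0 for no effect and ±100 for the full control effect; nearly all actives have a fitted effect of over 35% in size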
Method in brief: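 In 50mM HEPES pH 7.8 containing 0.5mM EDTA, 1mM TCEP, 0.1 mg/ml BSA and 0.01% Tween-20, 1nM USP1/UAF1 is exposed to compound for 15 min, then Ub-Rho (150nM final) is added and fluorescence is read over time.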

[4] = molecular target: DNA dC->dU-editing enzyme APOBEC-3G (Homo sapiens) (UniProt Q9HC16); assay: qHTS for inhibitors of Vif-A3G interactions: Validation (AID 588379); note: 0% is about no effect
Method in brief: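 Yellow fluorescence (Ex 488, Em 500-530) of Vif-coexpressing HeLa A3G-eYFP cells, scanned by Acumen cytometer, reports blocked A3G degradation. Cells plated at 700/well overnight at 37 deg C before compound addition, then a further overnight compound incubation at 37 deg C.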

[5] = Confirmation and Secondary Assay for Modulators of Hemoglobin Beta Chain Splicing at IVS2 654 locus (AID 910);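 note: HeLa cells stably carrying EGFP split by mutant beta-globin IVS2-654 intron; % of control where 0% means no effect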
Method in brief: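 HeLa cells stably expressing EGFP interrupted by β-globin IVS2-654 intron, seeded overnight in Opti-MEM/2% FCS, then treated 2 days at 37 °C. Restored splicing read as total peak GFP intensity per well by laser scanning cytometry (488 nm excitation, 500–520 nm emission); 500 nM antisense PNA as control.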

[6] = Confirmation and Secondary Assay for Modulators of Hemoglobin Beta Chain Splicing at IVS2 705 locus (AID 930);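 note: HeLa cells stably expressing the EGFP-705 splicing reporter; GFP fluorescence per well restored by corrected splicing of the IVS2-705 intron in EGFP; % of control where 0% means no effect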
Method in brief: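 Assay measures total GFP intensity per well in HeLa EGFP-705 cells after 2 days with compound; mis-splicing normally truncates EGFP, so fluorescence indicates corrected splicing.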

[7] = molecular target: ATP-dependent 6-phosphofructokinase (Trypanosoma brucei brucei) (UniProt O15648); assay: qHTS Assay to Find Inhibitors of T. brucei phosphofructokinase: hit validation (AID 492961); note: % is set by controls: 0 for no effect and ±100 for the full control effect
Method in brief: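 Luminescence from ADP-Glo reports ADP generated as T. brucei PFK (1.25 nM) phosphorylates 0.5 mM fructose-6-phosphate using 0.1 mM ATP. Reactions ran 45 min at room temperature, pH 8.0.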

[8] = molecular target: Luciferin 4-monooxygenase (Photinus pyralis) (UniProt P08659); assay: Biochemical firefly luciferase enzyme assay for NPC (AID 624030); note: nearly all actives have a fitted effect of over 70% in size; note: potency is the fitted concentration of half-maximal effect;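 for activity change, negative = inhibition: purified P. pyralis luciferase at 10 nM with luciferin and ATP substrate; 0% = DMSO and -100% = full luciferase inhibition by PTC124 control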
Method in brief: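 Purified P. pyralis luciferase at 10 nM in 50 mM Tris Acetate (final), luminescence read within 5 minutes of enzyme addition to compounds. Activity normalised to PTC124 versus DMSO; concentration-response curves classed by r2, magnitude and activity.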

[9] = S16 Schwann cell PMP22 intronic element firefly luciferase assay (AID 624032);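 note: plate controls were DMSO for no effect and PTC124 positive control mean for full effect; nearly all actives have a fitted effect of over 30% in size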
Method in brief: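 Rat S16 Schwann cells stably carrying firefly luciferase driven by a PMP22 intronic element, in 10% FBS, treated 24 h at 37 C. ONE-Glo luminescence normalized to PTC124 control and DMSO (0%); curves classed by r2, magnitude and activity.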

[10] = qHTS profiling for inhibitors of Plasmodium falciparum proliferation (AID 504749);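 note: 0% = DMSO vehicle and full inhibition = artemisinin control; nearly all actives have a fitted effect of over 60% in size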; details: P. falciparum in erythrocytes, SYBR Green DNA, 72 h, at 28.7 µM (top of the series)
Method in brief: (§1)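 SYBR Green fluorescence (ex 485 nm, em 535 nm) reports parasite DNA after 72 h compound exposure of infected red cells at 0.3% parasitemia, 2.5% hematocrit; signal normalized to 0.29 uM artemisinin and vehicle wells.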

CP191 = assay: as above; details: P. falciparum in erythrocytes, SYBR Green DNA, 72 h; series mostly up to 12.8 µM
Method in brief: as §1

CP194 = assay: as above; details: P. falciparum in erythrocytes, SYBR Green DNA, 72 h; series mostly up to 12.8 µM
Method in brief: as §1

CP201 = assay: as above; details: P. falciparum in erythrocytes, SYBR Green DNA, 72 h; series mostly up to 12.8 µM
Method in brief: as §1

CP315 = assay: as above; details: P. falciparum in erythrocytes, SYBR Green DNA, 72 h; series mostly up to 12.8 µM
Method in brief: as §1

FAB9 = assay: as above; details: P. falciparum in erythrocytes, SYBR Green DNA, 72 h; series mostly up to 12.8 µM
Method in brief: as §1

JCK = assay: as above; details: P. falciparum in erythrocytes, SYBR Green DNA, 72 h; series mostly up to 12.8 µM
Method in brief: as §1

P94_40 = assay: as above; details: P. falciparum in erythrocytes, SYBR Green DNA, 72 h; series mostly up to 12.8 µM
Method in brief: as §1

PC15 = assay: as above; details: P. falciparum in erythrocytes, SYBR Green DNA, 72 h; series mostly up to 12.8 µM
Method in brief: as §1

PC49 = assay: as above; details: P. falciparum in erythrocytes, SYBR Green DNA, 72 h; series mostly up to 12.8 µM
Method in brief: as §1

[11] = measured here: cell count channel max response
[12] = measured here: lipid channel max response

Chain of Cytochrome P450 3A4 (Homo sapiens) (P08684 whole entry, looked up): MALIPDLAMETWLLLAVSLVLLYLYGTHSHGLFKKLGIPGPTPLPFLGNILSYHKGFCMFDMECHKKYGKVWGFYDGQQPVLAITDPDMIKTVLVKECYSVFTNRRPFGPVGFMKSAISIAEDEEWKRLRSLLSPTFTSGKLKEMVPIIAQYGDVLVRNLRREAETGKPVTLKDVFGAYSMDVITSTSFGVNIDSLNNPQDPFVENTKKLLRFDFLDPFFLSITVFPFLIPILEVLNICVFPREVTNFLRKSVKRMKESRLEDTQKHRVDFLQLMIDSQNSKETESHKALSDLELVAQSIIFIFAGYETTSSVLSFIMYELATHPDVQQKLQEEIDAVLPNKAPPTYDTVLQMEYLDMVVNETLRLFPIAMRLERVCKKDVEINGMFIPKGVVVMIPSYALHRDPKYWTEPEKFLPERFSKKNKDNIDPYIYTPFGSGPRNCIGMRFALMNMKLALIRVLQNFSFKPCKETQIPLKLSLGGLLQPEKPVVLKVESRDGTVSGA
Chain of ATP-dependent 6-phosphofructokinase (Trypanosoma brucei brucei) (O15648 whole entry, looked up): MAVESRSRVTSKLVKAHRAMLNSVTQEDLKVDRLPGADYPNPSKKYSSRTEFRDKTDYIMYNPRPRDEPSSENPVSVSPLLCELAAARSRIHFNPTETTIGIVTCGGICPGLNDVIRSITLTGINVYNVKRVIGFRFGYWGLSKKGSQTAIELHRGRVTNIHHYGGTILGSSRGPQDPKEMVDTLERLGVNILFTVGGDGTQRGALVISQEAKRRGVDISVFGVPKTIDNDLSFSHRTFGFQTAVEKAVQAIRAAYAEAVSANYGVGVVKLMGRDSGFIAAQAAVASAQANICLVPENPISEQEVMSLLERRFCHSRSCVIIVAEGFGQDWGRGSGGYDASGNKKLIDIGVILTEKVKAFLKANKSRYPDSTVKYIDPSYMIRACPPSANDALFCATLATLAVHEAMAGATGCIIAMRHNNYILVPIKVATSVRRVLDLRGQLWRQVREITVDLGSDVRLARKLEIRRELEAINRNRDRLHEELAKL
Chain of Luciferin 4-monooxygenase (Photinus pyralis) (P08659 whole entry, looked up): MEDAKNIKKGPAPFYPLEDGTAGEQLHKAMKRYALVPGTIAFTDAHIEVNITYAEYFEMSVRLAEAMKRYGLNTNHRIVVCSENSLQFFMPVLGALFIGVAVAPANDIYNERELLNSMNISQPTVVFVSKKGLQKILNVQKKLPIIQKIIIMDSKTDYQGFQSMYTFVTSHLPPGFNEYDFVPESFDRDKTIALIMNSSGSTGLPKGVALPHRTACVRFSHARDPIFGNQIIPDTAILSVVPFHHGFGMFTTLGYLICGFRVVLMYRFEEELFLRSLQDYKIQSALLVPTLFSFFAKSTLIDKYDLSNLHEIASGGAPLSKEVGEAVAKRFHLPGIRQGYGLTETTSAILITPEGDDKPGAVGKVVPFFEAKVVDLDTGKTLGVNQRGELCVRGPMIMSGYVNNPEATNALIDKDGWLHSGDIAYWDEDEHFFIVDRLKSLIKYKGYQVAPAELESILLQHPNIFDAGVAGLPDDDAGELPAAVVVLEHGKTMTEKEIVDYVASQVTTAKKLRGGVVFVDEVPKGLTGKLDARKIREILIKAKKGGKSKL
Chain of Ubiquitin carboxyl-terminal hydrolase 1 (Homo sapiens) (O94782 whole entry, looked up): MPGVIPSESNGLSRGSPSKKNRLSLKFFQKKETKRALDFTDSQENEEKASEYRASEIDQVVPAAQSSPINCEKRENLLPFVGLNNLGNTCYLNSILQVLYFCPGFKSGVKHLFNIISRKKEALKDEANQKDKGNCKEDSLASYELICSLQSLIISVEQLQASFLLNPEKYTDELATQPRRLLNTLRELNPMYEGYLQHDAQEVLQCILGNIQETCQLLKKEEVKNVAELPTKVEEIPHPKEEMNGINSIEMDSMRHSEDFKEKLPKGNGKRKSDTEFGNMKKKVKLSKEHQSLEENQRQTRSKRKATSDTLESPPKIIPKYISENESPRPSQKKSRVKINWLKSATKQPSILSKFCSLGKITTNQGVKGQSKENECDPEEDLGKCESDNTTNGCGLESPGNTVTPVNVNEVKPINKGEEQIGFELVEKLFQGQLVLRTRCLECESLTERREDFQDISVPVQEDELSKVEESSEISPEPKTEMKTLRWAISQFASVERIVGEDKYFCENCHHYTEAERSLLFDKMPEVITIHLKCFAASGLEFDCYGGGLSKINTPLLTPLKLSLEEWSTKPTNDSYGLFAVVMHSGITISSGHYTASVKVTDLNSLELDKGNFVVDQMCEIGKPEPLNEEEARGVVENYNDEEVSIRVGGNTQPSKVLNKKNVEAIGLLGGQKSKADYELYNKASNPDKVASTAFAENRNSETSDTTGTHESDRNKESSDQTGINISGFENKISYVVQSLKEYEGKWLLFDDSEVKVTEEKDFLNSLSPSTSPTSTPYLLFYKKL
Chain of DNA dC->dU-editing enzyme APOBEC-3G (Homo sapiens) (Q9HC16 whole entry, looked up): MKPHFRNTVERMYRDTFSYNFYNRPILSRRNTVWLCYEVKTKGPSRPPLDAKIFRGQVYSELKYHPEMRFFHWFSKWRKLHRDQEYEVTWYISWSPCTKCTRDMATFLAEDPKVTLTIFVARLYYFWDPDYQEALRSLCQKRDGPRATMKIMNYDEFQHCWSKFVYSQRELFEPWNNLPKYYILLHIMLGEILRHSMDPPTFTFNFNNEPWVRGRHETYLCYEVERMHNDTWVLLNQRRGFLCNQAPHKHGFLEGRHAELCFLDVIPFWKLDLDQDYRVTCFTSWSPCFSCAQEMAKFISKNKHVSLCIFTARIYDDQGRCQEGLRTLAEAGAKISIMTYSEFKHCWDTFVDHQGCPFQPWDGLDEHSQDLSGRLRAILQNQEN

O=c1c(-c2ccc(O[C@@H]3O[C@H](CO)[C@@H](O)[C@H](O)[C@H]3O)cc2)coc2cc(O)cc(O)c12
5.64%: max response [2, 12]
-1.95%: max response [2, 11]
inactive: Potency [1] | activity change, negative = inhibition [2] 7.95% | Potency [3] | outcome [4]

CC[C@H](CC[C@@H](C)C1CC[C@H]2[C@@H]3CC=C4C[C@@H](O)CC[C@]4(C)[C@H]3CC[C@]12C)C(C)C (stereo partly specified)
42.8%: max response [2, 12]
inactive: activity change, negative = inhibition [2] -0.0175% | Potency [3] | outcome [4]
43.5%: max response [2, 11]

CC(C)Oc1ccc2c(=O)cc(-c3ccccc3)oc2c1
14.7%: max response [2, 11]
29.4%: max response [2, 12]
inactive: Potency [1] | Potency [5] | Potency [6] | activity change, negative = inhibition [2] 14.1% | outcome [7] | Potency [9] | activity, negative = inhibition ([10]; parasite line A) -21.9% | Potency (CP191) | Potency (CP194) | Potency (CP201) | Potency (CP315) | Potency (FAB9) | Potency (JCK) | Potency (P94_40) | Potency (PC15) | Potency (PC49)
active: Potency [8] 809 nM

NCC1CCC(N)C(O[C@@H]2C(O)[C@H](O[C@H]3OC(CO)C(O)C(N)C3O)[C@@H](N)C[C@H]2N)O1 (stereo partly specified)
inactive: Potency [1] | Potency [5] | Potency [6] | activity change, negative = inhibition [2] 9.66% | outcome [7] | Potency [3] | Potency [8] | Potency [9] | activity, negative = inhibition ([10]; parasite line A) 7.73% | activity, negative = inhibition ([10]; parasite line B) 10.2% | Potency (CP191) | Potency (CP194) | Potency (CP201) | Potency (CP315) | Potency (FAB9) | Potency (JCK) | Potency (P94_40) | Potency (PC15) | Potency (PC49)
28.1%: max response [2, 11]
44.9%: max response [2, 12]

CC(=O)[C@]1(O)CCC2C3C=C(Cl)C4=CC(=O)C5CC5[C@@]4(C)C3CC[C@]21C (stereo partly specified)
14.3%: max response [2, 12]
inactive: Potency [5] | Potency [6] | activity change, negative = inhibition [2] 8.7% | outcome [7] | Potency [8] | Potency [9] | activity, negative = inhibition ([10]; parasite line A) 6.27% | activity, negative = inhibition ([10]; parasite line B) 5.21% | Potency (CP191) | Potency (CP194) | Potency (CP201) | Potency (CP315) | Potency (FAB9) | Potency (JCK) | Potency (P94_40) | Potency (PC15) | Potency (PC49)
4.22%: max response [2, 11]

CC1C2CCC3C4CC=C5CC(N(C)C)CC[C@@]5(C)C4CC[C@@]32CN1C (stereo partly specified)
22.7%: max response [2, 12]
inactive: Potency [1] | Potency [5] | Potency [6] | activity change, negative = inhibition [2] 6.04% | outcome [7] | Potency [3] | Potency [8] | Potency [9] | activity, negative = inhibition ([10]; parasite line A) 2.63% | activity, negative = inhibition ([10]; parasite line B) 0.451% | Potency (CP191) | Potency (CP194) | Potency (CP201) | Potency (CP315) | Potency (FAB9) | Potency (JCK) | Potency (P94_40) | Potency (PC15) | Potency (PC49)
14%: max response [2, 11]
